# In PubChem BioAssay (NCI):
# About 83,000 compounds went through this panel and 20% of them were active in at least one assay; those are over-represented in the sample as a whole.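 The test compound was applied at a single concentration to cells in 96-well plates for 48 hours, and percent growth was recorded.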 A number with no mark means an inactive call. Active and inactive are the calls of the source. Rule for the calls: active = growth percent below 10; inactive = the rest.
# Experiments:
# Experiment in all cases: NCI-60 one-dose screen, 48 h (100 = growth as untreated, 0 = no growth, -100 = all killed)
# Details in all cases: 10 µM
# SK-MEL-2 melanoma = test system: SK-MEL-2 melanoma
# EKVX NSCLC = test system: EKVX NSCLC
# SN12C renal = test system: SN12C renal
# UO-31 renal = test system: UO-31 renal
# TK-10 renal = test system: TK-10 renal
# ACHN renal = test system: ACHN renal
# CAKI-1 renal = test system: CAKI-1 renal
# A498 renal = test system: A498 renal
# CCRF-CEM leukemia = test system: CCRF-CEM leukemia
# MOLT-4 leukemia = test system: MOLT-4 leukemia
# SR leukemia = test system: SR leukemia
# RPMI-8226 leukemia = test system: RPMI-8226 leukemia
# OVCAR-8 ovarian = test system: OVCAR-8 ovarian
# OVCAR-5 ovarian = test system: OVCAR-5 ovarian
# OVCAR-4 ovarian = test system: OVCAR-4 ovarian
# SK-OV-3 ovarian = test system: SK-OV-3 ovarian
# IGROV1 ovarian = test system: IGROV1 ovarian
# OVCAR-3 ovarian = test system: OVCAR-3 ovarian
# HS 578T breast = test system: HS 578T breast
# NCI/ADR-RES ovarian = test system: NCI/ADR-RES ovarian
SMILES,growth (SK-MEL-2 melanoma),growth (EKVX NSCLC),growth (SN12C renal),growth (UO-31 renal),growth (TK-10 renal),growth (ACHN renal),growth (CAKI-1 renal),growth (A498 renal),growth (CCRF-CEM leukemia),growth (MOLT-4 leukemia),growth (SR leukemia),growth (RPMI-8226 leukemia),growth (OVCAR-8 ovarian),growth (OVCAR-5 ovarian),growth (OVCAR-4 ovarian) [%],growth (SK-OV-3 ovarian),growth (IGROV1 ovarian),growth (OVCAR-3 ovarian),growth (HS 578T breast),growth (NCI/ADR-RES ovarian)
Cc1ccc2nc3c(nc2c1)c1cc(I)ccc1n3CCN(C)C,52.2%,30.9%,21.4%,8.11% (active),48.9%,6.64% (active),8.68% (active),62.9%,32.7%,10%,10.8%,22%,23.6%,31.9%,27.2,39%,13.9%,40.8%,23.9%,12.5%
CCOC(=O)c1c(CSc2ccccc2)n(C)c2cc(CN(C)C)c(O)c(CN(C)C)c12,77.5%,36.9%,27.2%,28%,75.9%,59%,57.8%,118%,42.7%,49%,21.4%,28.5%,30.4%,63.4%,36.5,87%,25.4%,13.8%,44.3%,76.4%
COc1cc(NC(=O)CSc2nnc(-c3ccc4nc(-c5ccc(Cl)cc5)[nH]c4c3)o2)cc(OC)c1OC,93.4%,93.1%,70.2%,63.8%,116%,66.1%,67.8%,121%,26.7%,25.1%,48%,21.3%,42.1%,132%,61.9,101%,73.8%,71.8%,–,99.8%
CCOP(=O)(OCC)O[C@H]1CCC(=O)[C@@H]2[C@H]1[C@H]1C[C@@H]3[C@@]4(C)CCCC(C)(C(=O)OC)[C@@H]4CC[C@@]23C=C1C(C)C (stereo not given in full),71.3%,41.5%,65.4%,53.5%,83.2%,65.2%,63.2%,91.1%,55.1%,30%,37.5%,21.9%,55.5%,92.7%,–,54%,72.1%,67.7%,59.5%,44.3%
COc1cc(C2CC(c3ccc(C)cc3)=Nc3c(N)nc(N)nc3N2)ccc1Oc1nc(Nc2ccc(F)cc2)nc(N(C)C)n1 (stereo not given),72.9%,70.1%,68.6%,53.3%,101%,47.1%,49.4%,96.5%,47.1%,13.2%,0.613% (active),22.3%,61.2%,99.6%,50.9,100%,53.8%,56.2%,57.6%,51.7%
COc1ccc(OC)c(-c2cc(-c3c[nH]c4ccccc34)nc(N)c2C#N)c1,-18.3% (active),13.7%,2.5% (active),-15.5% (active),37.4%,8.49% (active),7.28% (active),2.72% (active),8.99% (active),7.55% (active),8.54% (active),6.3% (active),6.52% (active),15.1%,22.9,34.3%,15.9%,-23.5% (active),-16.5% (active),-34.1% (active)
COc1ccc(-c2cc(-c3cc(C(=O)c4ccccc4)n4ccc(C)cc34)nc(N)c2C#N)cc1,84.8%,81.2%,70%,65%,92.4%,56.4%,69.9%,127%,98.3%,93.8%,86.7%,78.9%,20.2%,90%,24.2,94.4%,79.1%,60.5%,–,43.6%
O=C(CNc1nc(-c2ccccc2)cs1)Nc1ccc(Cl)cc1[N+](=O)[O-],-50.1% (active),-8.05% (active),-28.7% (active),-56.4% (active),0.433% (active),-60.6% (active),2.07% (active),14.8%,11.1%,3.2% (active),7.61% (active),1.75% (active),10.8%,-52.2% (active),15.5,-6.03% (active),8.13% (active),–,-18.3% (active),-30.7% (active)
C/C(=N\N=C\c1ccc(Cl)c([N+](=O)[O-])c1)c1ccc2c(c1)Nc1ccccc1S2,69.4%,48%,37.2%,76.9%,77%,45.6%,60.3%,91.8%,56.4%,40.3%,44.1%,33.3%,6.83% (active),72.8%,–,94.8%,60.3%,27.5%,0.197% (active),11.7%
O=C(NO)c1ccc(CNc2nc(-c3ccccc3)c3ccccc3n2)cc1,-20.4% (active),15.6%,-0.363% (active),-18.8% (active),-17.2% (active),-74.2% (active),-4.81% (active),-42.4% (active),15%,12.3%,15.7%,11.3%,6.42% (active),-22.4% (active),32.9,-39.1% (active),-46.3% (active),-11.3% (active),2.21% (active),-44.5% (active)
Nc1nnc(-c2c[nH]c3ncccc23)c(-c2c[nH]c3ccc(Br)cc23)n1,23.7%,53.1%,45.2%,35.6%,44.9%,35.1%,23.1%,48.4%,39.8%,12.7%,19.1%,38.7%,46.2%,68.2%,55.7,55.3%,25.7%,–,33.7%,98.6%
CCOC(=O)C(Cc1ccccc1)N1C(=O)/C(=C/N2N=C(c3ccc(OC)cc3)CC2c2ccc3ccccc3c2)SC1=S (stereo not given),-64.1% (active),-7.27% (active),8.88% (active),16.2%,24.8%,23.2%,24.8%,-13.3% (active),5.96% (active),4.16% (active),6.53% (active),4.07% (active),17.1%,39.3%,35.1,9.93% (active),13%,–,1.03% (active),54.1%
Cc1ccc(C(=O)CSc2nnc(-c3c[nH]c4ccccc34)n2-c2ccccc2)cc1,84.7%,53%,24.9%,30.3%,-2.18% (active),20.4%,12.4%,85.8%,60.8%,61.7%,53%,58.9%,11.3%,13%,–,24%,24.2%,65.2%,-0.727% (active),-27.7% (active)
CC1(c2ccccc2)NC(=O)N(CC(=O)Nc2ccc(C(=O)/C=C/c3ccccc3)cc2)C1=O (stereo not given),75.3%,58.2%,68.7%,52.9%,92.1%,60.3%,61.9%,104%,35.7%,22.9%,14.4%,–,65.1%,89.2%,60.9,121%,61.7%,37.7%,71.5%,87.5%
CN1CCO/C1=C(/NC(=O)c1ccc(Cl)cc1)[P+](c1ccccc1)(c1ccccc1)c1ccccc1,90.9%,81.2%,92.4%,86.7%,99.6%,110%,103%,125%,77.9%,87.9%,80.9%,24.8%,–,92.1%,83.3,106%,59.4%,64.1%,93.7%,103%
